This is a sample that favours compounds with a hit; in the whole collection about 3.7% have one here.
Ecoli rRNA inh – selective bacterial rRNA inhibition in E. coli. E. coli WT GFP vs humanized-ribosome RFP mutants, fluorescence, 24 h; stronger effect = lower value; DMSO median 0, no signal -100. GFP signal change (wild-type ribosome), % (test concentration not listed). hit rate 1.6% among 350,000;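 active means significant combined selectivity score with lowered wild-type GFP, culture density cut under 30%, mutant RFP and density less affected; inactive means any of these conditions unmet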
esBAF inh – SWI/SNF esBAF complex inhibition; reporter increase, % at 12.5 µM; mouse ES cells, Bmi1-luciferase knock-in reporter, 24 h; 100% = twice the neutral-well signal; hit rate 2% among 350,000; AID 602393; in the data active means activation above about 40%; inconclusive means no clear call, values can overlap the other calls;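 further: 0% = median of the plate's neutral control wells and 100% = double that signal; a rise in the Bmi1 reporter signal indicates esBAF inhibition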
MLL AF4-AF9 inh – inhibitors of human MLL-AF4/AF9 interaction | P42568 | AlphaScreen, biotin-AF4 peptide binding to FLAG-AF9 | inhibition, % at 10 µM | hit rate 0.47% among 350,000 | AID 651704;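 active means every replicate reaching a set inhibition limit, whatever the replicate mean, cut at about 25% in these data; inconclusive means mean inhibition reaches that limit but some replicates miss it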;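 further: 0% = plate neutral control median and 100% = total signal loss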
Target sequence (P42568 whole entry, looked up): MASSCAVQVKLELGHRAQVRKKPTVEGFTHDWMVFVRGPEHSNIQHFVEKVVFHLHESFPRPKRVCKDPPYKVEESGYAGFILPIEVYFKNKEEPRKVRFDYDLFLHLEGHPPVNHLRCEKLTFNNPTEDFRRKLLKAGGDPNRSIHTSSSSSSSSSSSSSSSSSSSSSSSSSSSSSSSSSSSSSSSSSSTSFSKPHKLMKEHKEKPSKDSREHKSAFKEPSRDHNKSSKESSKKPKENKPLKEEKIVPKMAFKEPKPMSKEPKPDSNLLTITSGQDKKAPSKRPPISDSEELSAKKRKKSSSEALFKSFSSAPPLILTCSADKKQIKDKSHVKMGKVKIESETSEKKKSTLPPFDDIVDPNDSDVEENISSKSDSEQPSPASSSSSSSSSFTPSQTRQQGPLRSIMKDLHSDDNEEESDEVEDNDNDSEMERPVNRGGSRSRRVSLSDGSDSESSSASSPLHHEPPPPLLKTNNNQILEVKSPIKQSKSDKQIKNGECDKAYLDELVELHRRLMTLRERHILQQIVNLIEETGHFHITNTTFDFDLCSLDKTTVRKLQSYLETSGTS
Wnt bcat act – Wnt/beta-catenin pathway activation; Wnt/beta-catenin reporter cell assay, activator, plate reader; hit rate 1.2% among 300,000; AID 743398; activation, % at 9.35 µM; in the data active means activation above about 30%, passing the limit was not always enough; inconclusive means no clear call, values can overlap the other calls;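 further: 0% = neutral control wells and 100% = positive control wells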
MITF act – MITF TRPM1 promoter activation in melanoma cells. SK-MEL-5 TRPM1-promoter luciferase, 24 h; % of positive control, neutral wells = 0. activation, % at 12.5 µM. hit rate 0.75% among 300,000. AID 588334;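 active means mean activation of at least 80% with every replicate also reaching 80%; inconclusive means mean reaches 80% but some replicate falls short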;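 further: 0% = neutral control wells and 100% = parthenolide positive control wells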
* marks the source's active call; other numbers are inactive results; u = inconclusive; x = not tested or not shown.

SMILES	Ecoli rRNA inh	esBAF inh	MLL AF4-AF9 inh	Wnt bcat act	MITF act
Cc1ccccc1SCC(=O)NCC(c1ccc(F)cc1)N1CCOCC1 (stereo not given)	x	-3	2	-2	1
O=C(COc1ccc(Cl)cc1Cl)N/N=C/CCc1ccccc1	x	1	x	x	13
Cn1c(SCC(=O)O)nc2ccccc2c1=O	1	3	-2	-1	-2
CCC(C)NS(=O)(=O)c1ccc(OCC(=O)NCC2CCCO2)cc1 (stereo not given)	x	-3	x	x	7
O=C(O)CCCC(=O)Nc1ccccc1SCCS(=O)(=O)c1ccc(Cl)cc1	-5	-1	1	1	-1
O=C(CCCc1ccccc1)Nc1ccccc1C(F)(F)F	5	72*	-3	-1	x
COc1cc(OC)cc(-c2ncc3ccccn23)c1	14	-5	x	x	4
COc1cc(/C=C2/CCC/C(=C\c3cc(O)c(OC)c(Cl)c3)C2=O)cc(Cl)c1O	x	-53	x	41*	-10
CCN1CCc2c(sc(NC(=O)C3COc4ccccc4O3)c2C(N)=O)C1 (stereo not given)	2	26	-17	12	86*
COc1ccc([N+](=O)[O-])cc1/C=N/NC(=O)CNC(=O)c1cccc(F)c1	-23*	x	9	-1	6
CCc1ccc(C(=O)CSc2nc(C)cc(=O)[nH]2)cc1	-27*	x	-2	25	1
Cc1ccc(N/C=C(\[N+](=O)[O-])S(=O)(=O)c2ccccc2)cc1	-22*	x	-1	-2	0
O=S(=O)(N[C@H]1C[C@@H](NS(=O)(=O)OCC(Cl)(Cl)Cl)C2CCCCC21)OCC(Cl)(Cl)Cl (stereo not given in full)	-14	-11	4	0	-1
CCO[C@@H]1OC(C(=O)O)=C[C@H](C2CCCCC2)[C@H]1CCCO	8	3	-5	-1	-2
N/C(=N\OC(=O)COc1ccc(Cl)cc1Cl)c1ccncc1	-30	71*	-2	8	56
O=C(Nc1nc2c(F)cc(F)cc2s1)c1ccc([N+](=O)[O-])o1	2	57*	4	3	x
Cc1ccc(S(=O)(=O)N(C)C)cc1NC(=O)COC(=O)CC1CCCC1	3	x	-2	-1	-3
O=C(c1cccc(N2CCCC2=O)c1)N1CCN(c2cccc(Cl)c2)CC1	x	-4	x	x	-8
COc1ccc(NC(=O)c2cc3sccc3n2Cc2ccc(F)cc2)cc1OC	x	65*	x	17	55
Cc1ccc(NC(=O)/C(=C/c2cccs2)NC(=O)c2ccco2)c(C)c1	-30*	x	-3	-2	-5
COC(=O)c1cc(Br)c(=O)n(-c2ccc(F)cc2)c1	x	-8	x	-6	-5
O=c1c2ccccc2nc(SCc2nc3ccccc3s2)n1CCCO	x	36	x	41*	74
CC(C)NC(=O)Nc1ccc2c(c1)C(=O)N([C@@H](C)CO)C[C@H](C)[C@H](CN(C)C(=O)Nc1ccccc1)OCCCC[C@H](C)O2	3	x	-1	x	x
Cc1cccn2cc(-c3cccc(S(=O)(=O)N4CC(C)OC(C)C4)c3)nc12 (stereo not given)	-4	-4	-2	-3	2
CCOc1ccc2oc(C(=O)Nc3nccs3)c(C)c2c1	2	6	-2	69*	30
SMILES	Ecoli rRNA inh	esBAF inh	MLL AF4-AF9 inh	Wnt bcat act	MITF act
CCOC(=O)c1c(C)[nH]c(N=Nc2ccc(OC)cc2)c1C	-16	x	14	54*	129*
O=[N+]([O-])c1cc(Br)cc(C=Nc2ccc3c(c2)OCO3)c1O	-30*	-8	5	6	1
O=C1CN(c2nc3ccccc3n3cnnc23)CC(=O)N1CCc1ccccc1	4	0	25*	0	x
Cc1ccc(Cc2c(-c3cccc(Cl)c3)nc3ccc(Br)cn23)cc1	x	u	-4	40*	x
Nc1nc(-c2ccc(Oc3ccccc3)cc2)cs1	8	68*	4	9	x
COC(=O)c1ccc(COc2ccc(C)c(C)c2)o1	3	58*	-3	3	u
Cc1cc(NC(=O)C(C)SCC(=O)OC(C)C(=O)Nc2cccc(C#N)c2)no1 (stereo not given)	18	-3	-1	1	0
COc1cc(NC(=O)CSc2nnnn2Cc2ccccc2)cc(OC)c1	1	x	0	-3	1
Cc1ccc(CC(=O)c2ccc(Cl)cc2)cc1	13	u	-1	-2	92*
CN(C)c1ccc(NC(=O)C(=O)C2C(=O)Nc3ccccc32)cc1 (stereo not given)	3	26	-5	44*	20
Cc1cc(NC(=O)c2ccc3nccnc3c2)ccc1Br	4	-8	4	66*	70
CCOC(=O)C1=C(C)NC2=C(C(=O)CCC2)C1c1cn(Cc2ccc(Cl)cc2Cl)nc1-c1ccccc1 (stereo not given)	x	3	x	-10	-1
O=c1cc(-c2ccccc2)oc2cccc(O)c12	3	45*	2	-1	21
O=C(c1ccco1)N1CCCC(Nc2ccc3c(c2)OCCO3)C1 (stereo not given)	8	43*	4	14	29
CC(=O)Nc1cc2c(cc1[N+](=O)[O-])-c1ccccc1C2O (stereo not given)	x	-1	x	x	-13
CCCCC(=O)Nc1ccc2oc(-c3cccnc3)nc2c1	x	23	x	x	39
c1ccc(OCc2nc(-c3ccccc3)no2)cc1	x	68*	x	78*	102*
O=C(CSc1nc2ccccc2s1)N1CCCCC1	-1	82*	12	19	74
CN(C)/C=C/C(=O)c1ccccc1	6	x	-8	3	14
CCN1CCN(Cc2ccccc2NC(=O)Nc2ccc(C)cc2)CC1	x	43*	x	x	76
Fc1cccc(/C=N/Nc2cc(N3CCOCC3)ncn2)c1	4	26	2	26	98*
Cc1ccc(NC(=O)c2oc3ccccc3c2C)nc1	11	x	-3	u	20
OCCNc1ccc(Cl)cc1	x	23	x	x	-5
CC1CC1C(=O)Nc1nc2ccc(Cl)cc2s1 (stereo not given)	0	x	2	54*	5
Cc1noc(NS(=O)(=O)c2ccc(NC(=O)CSc3nc4c(cc3C#N)CCCC4)cc2)c1C	-25*	4	2	-4	-7
SMILES	Ecoli rRNA inh	esBAF inh	MLL AF4-AF9 inh	Wnt bcat act	MITF act
Cc1cc(C)cc(NC(=O)c2sc3nc4n(c(=O)c3c2C)CCC4)c1	-5	21	-11	3	38
Cc1c(-n2c(SCC(=O)NC(C)C(C)C)nc3ccccc3c2=O)c(=O)n(-c2ccccc2)n1C (stereo not given)	4	x	-4	-7	-6
CN1C2CCC1/C(=C/c1cccn1C)C(=O)/C2=C\c1cccn1C	51	x	43*	0	-8
COC(=O)C1C(=O)c2c([nH]c(C(=O)OCC3CCCO3)c2C)CC1C (stereo not given)	-8	55*	-5	17	u
Cc1cc(C(=O)CSc2n[nH]c(N)n2)c(C)n1-c1cccc(F)c1	2	32	-1	-2	30
CCOC(=O)c1ccc2[nH]c3c(c2c1)CCCC3	-27	66*	8	20	63
O=C(O)/C=C/C(=O)c1ccc2c(c1)CCc1ccccc1-2	-24	44*	-4	19	-69
CSc1cccc(NC(=O)CN(C2CCCCC2)S(C)(=O)=O)c1	x	-10	x	-8	1

Bioassay records (PubChem BioAssay)
